# From article PMC5540273 (PLoS ONE, 2017)
# “And” between values parts separate entries of the source, which are not always exact repeats. Equal values may be shown once. Read-outs that look alike come from different tables or passages of the source.
# What was measured:
# TAOK3 = details: concentration: 1 μM, replicates: in singlicate; n = 1
# TBK1 = details: n = 1
# TEC = details: concentration: 1 μM, replicates: in singlicate; n = 1
# TESK1 = details: concentration: 1 μM, replicates: in singlicate; n = 1
# TGFBR1 = details: n = 1
# TGFBR2 = details: concentration: 1 μM, replicates: in singlicate; n = 1
# TIE1 = details: n = 1
# TIE2 = test system: T1, TIE2; details: concentration: 1 μM, replicates: in singlicate; n = 1
# T1 construct: gene TEK
# TLK1 = details: n = 1
# TLK2 = details: concentration: 1 μM, replicates: in singlicate; n = 1
# TNIK = details: concentration: 1 μM, replicates: in singlicate; n = 1
# TNK1 = details: concentration: 1 μM, replicates: in singlicate; n = 1
# TNK2 = details: n = 1
# TNNI3K = details: n = 1
# TRKA = test system: T2, TRKA; details: concentration: 1 μM, replicates: in singlicate; n = 1
# T2 construct: gene NTRK1
# TRKB = details: n = 1
# TRKC = test system: T3, TRKC; details: n = 1
# T3 construct: gene NTRK3
# TRPM6 = details: n = 1
# TSSK1B = details: n = 1
# TSSK3 = details: n = 1
# [1] = concentration: 1 μM, replicates: in singlicate
# [2] = concentration: 1 μM,replicates: in singlicate, 1 µM
# 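Note: KINOMEscan kinase panel screen.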
compound,measurement,setting,value
Cc1ccccc1-n1cnc2c(N)ncnc21 [SKF-97510],%Inh,TAOK3,0%
same,%Inh,TBK1; [1],7%
same,%Inh,TEC,9%
same,%Inh,TESK1,3%
same,%Inh,TGFBR1; [1],0%
same,%Inh,TGFBR2,0%
same,%Inh,TIE1; [1],0%
same,%Inh,TIE2,0%
same,%Inh,TLK1; [1],81%
same,%Inh,TLK2,7%
same,%Inh,TNIK,0%
same,%Inh,TNK1,0%
same,%Inh,TNK2; [1],7%
same,%Inh,TNNI3K; [1],0%
same,%Inh,TRKA,0%
same,%Inh,TRKB; [1],0%
same,%Inh,TRKC; [1],0%
same,%Inh,TRPM6; [1],66%
same,%Inh,TSSK1B; [1],0%
same,%Inh,TSSK3; [1],0%
Cl.O=C(Nc1cccc(-c2nn3ncccc3c2-c2ccnc(Nc3cccnc3)n2)c1)c1c(F)cccc1F [GSK312879],%Inh,TAOK3,7%
same,%Inh,TBK1; [1],0%
same,%Inh,TEC,13%
same,%Inh,TESK1,0%
same,%Inh,TGFBR1; [1],0%
same,%Inh,TGFBR2,0%
same,%Inh,TIE1; [1],34%
same,%Inh,TIE2,1%
same,%Inh,TLK1; [1],0%
same,%Inh,TLK2,0%
same,%Inh,TNIK,1%
same,%Inh,TNK1,49%
same,%Inh,TNK2; [1],13%
same,%Inh,TNNI3K; [1],0%
same,%Inh,TRKA,0%
same,%Inh,TRKB; [1],30%
same,%Inh,TRKC; [1],7%
same,%Inh,TRPM6; [1],28%
same,%Inh,TSSK1B; [1],27%
same,%Inh,TSSK3; [1],9%
COc1cccc(NC(=O)NC2CCN(c3ccnc(Nc4ccc(F)cc4)n3)C2)c1 (stereo not shown) [GSK1379721],%Inh,TAOK3,2%
same,%Inh,TBK1; [1],16%
same,%Inh,TEC,0%
same,%Inh,TESK1,32%
same,%Inh,TGFBR1; [1],15%
same,%Inh,TGFBR2,0%
same,%Inh,TIE1; [1],0%
same,%Inh,TIE2,0%
same,%Inh,TLK1; [1],6%
same,%Inh,TLK2,4%
same,%Inh,TNIK,0%
same,%Inh,TNK1,0%
same,%Inh,TNK2; [1],0%
same,%Inh,TNNI3K; [1],2%
same,%Inh,TRKA,42%
same,%Inh,TRKB; [1],59%
same,%Inh,TRKC; [1],80%
same,%Inh,TRPM6; [1],26%
same,%Inh,TSSK1B; [1],9%
same,%Inh,TSSK3; [1],23%
Cc1c(Cn2ccn3c(=O)cc(N4CCOCC4)nc23)cccc1C(F)(F)F [GSK2289044],%Inh,TAOK3,0%
same,%Inh,TBK1; [1],7%
same,%Inh,TEC,0%
same,%Inh,TESK1,17%
same,%Inh,TGFBR1; [1],0%
same,%Inh,TGFBR2,0%
same,%Inh,TIE1; [1],10%
same,%Inh,TIE2,0%
same,%Inh,TLK1; [1],0%
same,%Inh,TLK2,0%
same,%Inh,TNIK,3%
same,%Inh,TNK1,0%
same,%Inh,TNK2; [1],6%
same,%Inh,TNNI3K; [1],2%
same,%Inh,TRKA,1%
same,%Inh,TRKB; [1],0%
same,%Inh,TRKC; [1],0%
same,%Inh,TRPM6; [1],12%
same,%Inh,TSSK1B; [1],12%
same,%Inh,TSSK3; [1],6%
CC(C)(C)c1ccc(C(=O)Nc2cn3cc(Cl)ccc3n2)cc1,%Inh,TAOK3,0%
same,%Inh,TBK1; [1],0%
same,%Inh,TEC,0%
same,%Inh,TESK1,0%
same,%Inh,TGFBR1; [1],0%
same,%Inh,TGFBR2,0%
same,%Inh,TIE1; [1],0%
same,%Inh,TIE2,13%
same,%Inh,TLK1; [1],23%
same,%Inh,TLK2,0%
same,%Inh,TNIK,4%
same,%Inh,TNK1,30%
same,%Inh,TNK2; [1],2%
same,%Inh,TNNI3K; [1],0%
same,%Inh,TRKA,0%
same,%Inh,TRKB; [1],0%
same,%Inh,TRKC; [1],0%
same,%Inh,TRPM6; [1],0%
same,%Inh,TSSK1B; [1],0%
same,%Inh,TSSK3; [1],0%
COc1cc2ncn(-c3cc(OCC4CCCO4)c(C(N)=O)s3)c2cc1OC (stereo not shown) [GSK204607],%Inh,TAOK3,0%
same,%Inh,TBK1; [1],23%
same,%Inh,TEC,0%
same,%Inh,TESK1,0%
same,%Inh,TGFBR1; [1],4%
same,%Inh,TGFBR2,0%
same,%Inh,TIE1; [1],0%
same,%Inh,TIE2,0%
same,%Inh,TLK1; [1],0%
same,%Inh,TLK2,11%
same,%Inh,TNIK,27%
same,%Inh,TNK1,0%
same,%Inh,TNK2; [1],17%
same,%Inh,TNNI3K; [1],0%
same,%Inh,TRKA,15%
same,%Inh,TRKB; [1],0%
same,%Inh,TRKC; [1],0%
same,%Inh,TRPM6; [1],0%
same,%Inh,TSSK1B; [1],0%
same,%Inh,TSSK3; [1],10%
O=C(Nc1n[nH]c2nc(-c3nccs3)c(Br)cc12)C1CC1 [SB-742251],%Inh,TAOK3,0%
same,%Inh,TBK1; [1],0%
same,%Inh,TEC,14%
same,%Inh,TESK1,36%
same,%Inh,TGFBR1; [1],15%
same,%Inh,TGFBR2,0%
same,%Inh,TIE1; [1],0%
same,%Inh,TIE2,8%
same,%Inh,TLK1; [1],0%
same,%Inh,TLK2,0%
same,%Inh,TNIK,0%
same,%Inh,TNK1,0%
same,%Inh,TNK2; [1],16%
same,%Inh,TNNI3K; [1],4%
same,%Inh,TRKA,59%
same,%Inh,TRKB; [1],62%
same,%Inh,TRKC; [1],66%
same,%Inh,TRPM6; [1],0%
same,%Inh,TSSK1B; [1],0%
same,%Inh,TSSK3; [1],15%
Cc1c(O)cccc1Nc1ccnc2ccc(C(F)(F)F)cc12.Cl [GW466413],%Inh,TAOK3,0%
same,%Inh,TBK1; [1],0%
same,%Inh,TEC,0%
same,%Inh,TESK1,10%
same,%Inh,TGFBR1; [1],2%
same,%Inh,TGFBR2,8%
same,%Inh,TIE1; [1],12%
same,%Inh,TIE2,0%
same,%Inh,TLK1; [1],14%
same,%Inh,TLK2,0%
same,%Inh,TNIK,0%
same,%Inh,TNK1,0%
same,%Inh,TNK2; [1],17%
same,%Inh,TNNI3K; [1],0%
same,%Inh,TRKA,9%
same,%Inh,TRKB; [1],0%
same,%Inh,TRKC; [1],31%
same,%Inh,TRPM6; [1],0%
same,%Inh,TSSK1B; [1],0%
same,%Inh,TSSK3; [1],1%
COc1ccc(CNC(=O)NC2CCN(c3ccnc(Nc4cc(OC)c(OC)c(OC)c4)n3)C2)cc1 (stereo not shown) [GSK1379748],%Inh,TAOK3,0%
same,%Inh,TBK1; [1],15%
same,%Inh,TEC,0%
same,%Inh,TESK1,2%
same,%Inh,TGFBR1; [1],0%
same,%Inh,TGFBR2,0%
same,%Inh,TIE1; [1],20%
same,%Inh,TIE2,0%
same,%Inh,TLK1; [1],9%
same,%Inh,TLK2,0%
same,%Inh,TNIK,0%
same,%Inh,TNK1,0%
same,%Inh,TNK2; [1],4%
same,%Inh,TNNI3K; [1],10%
same,%Inh,TRKA,73%
same,%Inh,TRKB; [1],23%
same,%Inh,TRKC; [1],40%
same,%Inh,TRPM6; [1],18%
same,%Inh,TSSK1B; [1],0%
same,%Inh,TSSK3; [1],10%
O=c1cc(N2CCOCC2)nc2n(Cc3cccc(Cl)c3Cl)ccn12 [GSK2286295],%Inh,TAOK3,0%
same,%Inh,TBK1; [1],19%
same,%Inh,TEC,0%
same,%Inh,TESK1,1%
same,%Inh,TGFBR1; [1],0%
same,%Inh,TGFBR2,0%
same,%Inh,TIE1; [1],0%
same,%Inh,TIE2,0%
same,%Inh,TLK1; [1],0%
same,%Inh,TLK2,0%
same,%Inh,TNIK,0%
same,%Inh,TNK1,8%
same,%Inh,TNK2; [1],12%
same,%Inh,TNNI3K; [1],13%
same,%Inh,TRKA,0%
same,%Inh,TRKB; [1],0%
same,%Inh,TRKC; [1],0%
same,%Inh,TRPM6; [1],25%
same,%Inh,TSSK1B; [1],0%
same,%Inh,TSSK3; [1],47%
CSc1nn2c(=O)cc(N3CCOCC3)nc2n1Cc1cccc(C(F)(F)F)c1C [GSK2363608],%Inh,TAOK3,0%
same,%Inh,TBK1; [2],20% and 5%
same,%Inh,TEC,7%
same,%Inh,TESK1,19%
same,%Inh,TGFBR1; [2],11% and 17%
same,%Inh,TGFBR2,0%
same,%Inh,TIE1; [2],0% and 2%
same,%Inh,TIE2,0%
same,%Inh,TLK1; [2],8% and 0%
same,%Inh,TLK2,0%
same,%Inh,TNIK,0%
same,%Inh,TNK1,0%
same,%Inh,TNK2; [2],17% and 30%
same,%Inh,TNNI3K; [2],1% and 10%
same,%Inh,TRKA,0%
same,%Inh,TRKB; [2],0% and 3%
same,%Inh,TRKC; [2],0% and 11%
same,%Inh,TRPM6; [2],22% and 0%
same,%Inh,TSSK1B; [2],18% and 77%
same,%Inh,TSSK3; [2],18% and 6%
